4 compounds from PubChem BioAssay (EPA / NIEHS) can be followed below.

One may read the AC50 as the concentration giving half of the maximal activity seen.

The structures appear in SMILES notation. Results filed as inconclusive are left out. Calls of active or inactive are those of the source. The calls were made as follows, unless noted: active = hit-call score of the fitted dose curve at least 0.9, where 1 is the maximum; inactive = score below 0.9.

Read-out in assay [1]: solute carrier (SLC22A1), SLC22A1 (gene 6580)
In words: LTEA_HepaRG_SLC22A1: Life Technologies and Expression Analysis (LTEA) Assay for solute carrier (SLC22A1) using HepaRG (AID 2283524). The conditions noted are these: mRNA level, 48 h; actives raise or lower the signal. In a few lines: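 Transcript level of SLC22A1 quantified by qRT-PCR (normalized to three housekeeping genes) after 48 h chemical exposure of HepaRG cells, eight concentrations up to 100 µM, half-log steps, 0.5% DMSO vehicle. Gain or loss relative to DMSO fitted bidirectionally.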

Read-out in assay [2]: Pyruvate Dehydrogenase Kinase 4 (PDK4), PDK4 (gene 5166)
In words: LTEA_HepaRG_PDK4: Life Technologies and Expression Analysis (LTEA) Assay for Pyruvate Dehydrogenase Kinase 4 (PDK4) using HepaRG (AID 2283525). The conditions noted are these: mRNA level, 48 h; actives raise or lower the signal. In a few lines:
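Readout is qRT-PCR of PDK4 transcript, normalized to three housekeeping genes, with bidirectional fitting against 0.5% DMSO vehicle. Differentiated HepaRG cells were treated 48 h in serum-free induction medium, duplicate wells, eight-point half-log series topping at 100 uM.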

Read-out in assay [3]: NAD(P)H dehydrogenase [quinone] 1 (NQO1), NQO1 (gene 1728)
Kind of assay: LTEA_HepaRG_NQO1: Life Technologies and Expression Analysis (LTEA) Assay for NAD(P)H dehydrogenase [quinone] 1 (NQO1) using HepaRG (AID 2283526). The conditions noted are these: mRNA level, 48 h; actives raise or lower the signal. In a few lines:
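In this assay, gene expression is read by qRT-PCR after 48 h exposure of HepaRG cells to eight concentrations (max 100 uM, half-log) in 0.5% DMSO. Each chemical runs in duplicate, and activity is scored relative to vehicle.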

Read-out in assay [4]: Nuclear factor erythroid 2-related factor 2 (Homo sapiens) (UniProt Q16236)
In words: LTEA_HepaRG_NFE2L2: Life Technologies and Expression Analysis (LTEA) Assay for Nuclear factor erythroid 2-related factor 2 (NFE2L2) Transcription Factor using HepaRG (AID 2283527). The conditions noted are these: mRNA level, 48 h; actives raise or lower the signal. In a few lines:
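NFE2L2 transcript level was read by qRT-PCR (housekeeping ACTB/GAPDH/POLR2A normalisation) after 48 h chemical treatment of HepaRG in serum-free induction medium. Duplicate 8-point half-log curves, top 100 uM, 0.5% DMSO vehicle; up- or down-regulation fitted against vehicle.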

Read-out in assay [5]: Signal transducer and activator of transcription 3 (Homo sapiens) (UniProt P40763)
In words: LTEA_HepaRG_STAT3: Life Technologies and Expression Analysis (LTEA) Assay for Signal transducer and activator of transcription (STAT3) using HepaRG (AID 2283529). The following applies: mRNA level, 48 h; actives raise or lower the signal. A digest of the protocol: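 STAT3 transcript quantified by qRT-PCR against three housekeeping genes (ACTB, GAPDH, POLR2A), fitted both directions relative to DMSO. HepaRG cultures exposed 48 h to eight half-log concentrations, top 100 uM, 0.5% DMSO, serum-free induction medium.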

Read-out in assay [6]: solute carrier (SLCO1B1), SLCO1B1 (gene 10599)
In words: LTEA_HepaRG_SLCO1B1: Life Technologies and Expression Analysis (LTEA) Assay for solute carrier (SLCO1B1) using HepaRG (AID 2283530). The conditions noted are these: mRNA level, 48 h; actives raise or lower the signal. In a few lines: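 Differentiated human HepaRG cells, plated 48 h, switched to serum-free induction medium and exposed in duplicate for 48 h to 8 half-log concentrations (top 100 uM) in 0.5% DMSO. SLCO1B1 mRNA by TaqMan qRT-PCR, normalized to ACTB/GAPDH/POLR2A.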

Read-out in assay [7]: sulfotransferase 2A1 (SULT2A1), SULT2A1 (gene 6822)
In words: LTEA_HepaRG_SULT2A1: Life Technologies and Expression Analysis (LTEA) Assay for sulfotransferase 2A1 (SULT2A1) using HepaRG (AID 2283531). The conditions noted are these: mRNA level, 48 h; actives raise or lower the signal. In a few lines: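 Differentiated human HepaRG cells in serum-free induction medium were exposed for 48 h to eight half-log concentrations (top 100 uM, 0.5% DMSO). SULT2A1 mRNA was measured by qRT-PCR, normalized to ACTB, GAPDH and POLR2A, and fitted bidirectionally against DMSO.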

Read-out in assay [8]: Transforming Growth Factor (TGFA), TGFA (gene 7039)
Kind of assay: LTEA_HepaRG_TGFA: Life Technologies and Expression Analysis (LTEA) Assay for Transforming Growth Factor (TGFA) using HepaRG (AID 2283532). The following applies: mRNA level, 48 h; actives raise or lower the signal. A digest of the protocol:
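TGFA transcript quantified by qRT-PCR (Fluidigm arrays) against three housekeeping genes, after 48 hours chemical treatment of HepaRG cells. Top concentration 100 uM with half-log dilutions, 8 points, duplicates, 0.5% DMSO.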

Read-out in assay [9]: TIMP1, TIMP1 (gene 7076)
Kind of assay: LTEA_HepaRG_TIMP1: Life Technologies and Expression Analysis (LTEA) Assay for TIMP1 using HepaRG (AID 2283534). The conditions noted are these: mRNA level, 48 h; actives raise or lower the signal. In a few lines:
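Differentiated human HepaRG cells in serum-free induction medium were exposed 48 h to chemicals (8 half-log concentrations, top 100 uM, 0.5% DMSO). TIMP1 mRNA was quantified by TaqMan qRT-PCR, normalized to ACTB/GAPDH/POLR2A; bidirectional fit versus DMSO.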

Read-out in assay [10]: Tumor necrosis factor receptor 1 (TNFRSF1A), TNFRSF1A (gene 7132)
In words: LTEA_HepaRG_TNFRSF1A: Life Technologies and Expression Analysis (LTEA) Assay for Tumor necrosis factor receptor 1 (TNFRSF1A) using HepaRG (AID 2283535). The conditions noted are these: mRNA level, 48 h; actives raise or lower the signal. A digest of the protocol:
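Differentiated human HepaRG cells were exposed in duplicate for 48 h in serum-free induction medium to eight concentrations (top 100 uM, half-log steps, 0.5% DMSO). TNFRSF1A mRNA was quantified by qRT-PCR, normalized to ACTB, GAPDH and POLR2A, then fitted bidirectionally against DMSO.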

Read-out in assay [11]: Thyroid Hormone Responsive (THRSP), THRSP (gene 7069)
In words: LTEA_HepaRG_THRSP: Life Technologies and Expression Analysis (LTEA) Assay for Thyroid Hormone Responsive (THRSP) using HepaRG (AID 2283536). The conditions noted are these: mRNA level, 48 h; actives raise or lower the signal. In a few lines: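 THRSP transcript quantified by Fluidigm qRT-PCR against three housekeeping genes after 48 h chemical exposure of HepaRG cells in serum-free induction medium; eight-point half-log series, top 100 uM, 0.5% DMSO vehicle, duplicate wells.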

Read-out in assay [12]: Cellular tumor antigen p53 (Homo sapiens) (UniProt P04637)
In words: LTEA_HepaRG_TP53: Life Technologies and Expression Analysis (LTEA) Assay for Tumor Protein P53 (TP53) using HepaRG (AID 2283537). The following applies: mRNA level, 48 h; actives raise or lower the signal. A digest of the protocol:
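Differentiated HepaRG cells in serum-free induction medium exposed 48 h in duplicate to 8 half-log concentrations, top 100 uM, 0.5% DMSO. TP53 mRNA by TaqMan qRT-PCR (Fluidigm), normalized to ACTB, GAPDH, POLR2A; fitted bidirectionally versus DMSO.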

Read-out in assay [13]: UDP glucuronosyltransferase (UGT1A1), UGT1A1 (gene 54658)
Kind of assay: LTEA_HepaRG_UGT1A1: Life Technologies and Expression Analysis (LTEA) Assay for UDP glucuronosyltransferase (UGT1A1) using HepaRG (AID 2283538). The following applies: mRNA level, 48 h; actives raise or lower the signal. In a few lines: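 mRNA induction or loss of UGT1A1, by TaqMan qRT-PCR, in duplicate HepaRG wells after 48 h exposure to half-log dilutions topping at 100 uM; DMSO (0.5%) served as baseline.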

Read-out in assay [14]: UDP glucuronosyltransferase (UGT1A6), UGT1A6 (gene 54578)
In words: LTEA_HepaRG_UGT1A6: Life Technologies and Expression Analysis (LTEA) Assay for UDP glucuronosyltransferase (UGT1A6) using HepaRG (AID 2283539). The conditions noted are these: mRNA level, 48 h; actives raise or lower the signal. In a few lines: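 Human HepaRG cells were dosed for 48 h in serum-free induction medium with 0.5% DMSO vehicle, eight-point half-log series from 100 uM, in duplicate. UGT1A6 mRNA was measured by qRT-PCR, normalized to ACTB, GAPDH, POLR2A, and fitted bidirectionally against DMSO.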

Read-out in assay [15]: X-box binding protein 1 (XBP1), XBP1 (gene 7494)
In words: LTEA_HepaRG_XBP1: Life Technologies and Expression Analysis (LTEA) Assay for X-box binding protein 1 (XBP1) using HepaRG (AID 2283540). The following applies: mRNA level, 48 h; actives raise or lower the signal. In a few lines: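 Differentiated human HepaRG cells in serum-free induction medium were exposed in duplicate for 48 h to eight half-log concentrations up to 100 uM in 0.5% DMSO. XBP1 mRNA was quantified by qRT-PCR, normalised to ACTB, GAPDH and POLR2A, with bidirectional fitting against DMSO.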

A short description of assay [16]: LTEA_HepaRG_LDH_cytotoxicity: Cytotoxicity Assessment in the Life Technologies and Expression Analysis (LTEA) Assay (AID 2283563; active = hit-call score of the fitted dose curve at least 0.9, where 1 is the maximum). In a few lines:
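Differentiated human HepaRG cells, plated 48 h beforehand, were switched to serum-free induction medium and exposed for 48 h to eight half-log concentrations (top 100 uM) in 0.5% DMSO. LDH was measured in spent medium; activity was fitted relative to DMSO vehicle.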

Assay [17] is described as follows: ATG_XTT_Cytotoxicity: Cytotoxicity Assessment in the Attagene TRANS-FACTORIAL HepG2 Assay (AID 2283584; active = hit-call score of the fitted dose curve at least 0.9, where 1 is the maximum). A digest of the protocol:
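HepG2 human liver cells, transiently transfected with multiple GAL4-UAS reporter units, were dosed and read at 24 h by XTT as cell number. Loss of signal was fitted relative to DMSO negative control baseline.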

The nature of assay [18]: TOX21_p53_BLA_p2_viability: Viability Assessment in the Tox21 HCT-116 p53 Agonism Beta-lactamase Assay, Phase 2 (AID 2283591; active = hit-call score of the fitted dose curve at least 0.9, where 1 is the maximum;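 also: compound exposure lasted 16 h at 37 °C; actives lower the ATP signal meaning cytotoxicity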). A digest of the protocol: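 Cytotoxicity readout: CellTiter-Glo ATP luminescence, 30 min at room temperature, after the beta-lactamase read. Cells were HCT116 exposed 16 h at 37C to compounds pin-transferred at 217-fold dilution from DMSO stocks.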

Read-out in assay [19]: Transforming Growth Factor (TGFB1), TGFB1 (gene 7040)
Kind of assay: LTEA_HepaRG_TGFB1: Life Technologies and Expression Analysis (LTEA) Assay for Transforming Growth Factor (TGFB1) Transporter using HepaRG (AID 2283533). The conditions noted are these: mRNA level, 48 h; actives raise or lower the signal. In a few lines:
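Differentiated human HepaRG cells in serum-free induction medium were exposed in duplicate for 48 h to eight concentrations (top 100 uM, half-log steps, 0.5% DMSO). TGFB1 mRNA was quantified by qRT-PCR, normalized to ACTB, GAPDH, POLR2A, and fitted bidirectionally against DMSO.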

Read-out in assay [20]: succinate dehydrogenase complex iron sulfur subunit B (SDHB), SDHB (gene 6390)
In words: LTEA_HepaRG_SDHB: Life Technologies and Expression Analysis (LTEA) Assay for succinate dehydrogenase complex iron sulfur subunit B (SDHB) using HepaRG (AID 2283528). The conditions noted are these: mRNA level, 48 h; actives raise or lower the signal. A digest of the protocol: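 HepaRG cells (~100,000/well, plated 48 h) exposed in duplicate for 48 h in serum-free induction medium to 8-point half-log series from 100 uM in 0.5% DMSO; mRNA by qRT-PCR normalised to ACTB, GAPDH, POLR2A; bidirectional fit versus DMSO.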

Sequence of Nuclear factor erythroid 2-related factor 2 (Homo sapiens) (Q16236 whole entry, looked up): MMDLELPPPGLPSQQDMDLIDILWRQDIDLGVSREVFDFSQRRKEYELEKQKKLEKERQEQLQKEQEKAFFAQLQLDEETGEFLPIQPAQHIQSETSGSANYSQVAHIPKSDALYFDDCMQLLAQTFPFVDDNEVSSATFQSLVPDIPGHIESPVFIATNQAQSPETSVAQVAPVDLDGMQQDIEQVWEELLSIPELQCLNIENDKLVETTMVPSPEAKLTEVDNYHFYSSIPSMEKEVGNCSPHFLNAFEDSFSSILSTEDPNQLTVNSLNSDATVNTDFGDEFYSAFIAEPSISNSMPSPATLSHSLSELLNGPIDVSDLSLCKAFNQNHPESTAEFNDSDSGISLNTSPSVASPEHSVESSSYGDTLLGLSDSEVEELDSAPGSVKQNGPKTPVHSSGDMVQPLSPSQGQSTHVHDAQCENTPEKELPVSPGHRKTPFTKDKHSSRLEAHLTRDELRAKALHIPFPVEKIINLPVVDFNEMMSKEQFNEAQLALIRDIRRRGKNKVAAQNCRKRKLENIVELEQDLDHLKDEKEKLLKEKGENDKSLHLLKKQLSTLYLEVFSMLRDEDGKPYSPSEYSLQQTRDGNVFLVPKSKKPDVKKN
Sequence of Cellular tumor antigen p53 (Homo sapiens) (P04637 whole entry, looked up): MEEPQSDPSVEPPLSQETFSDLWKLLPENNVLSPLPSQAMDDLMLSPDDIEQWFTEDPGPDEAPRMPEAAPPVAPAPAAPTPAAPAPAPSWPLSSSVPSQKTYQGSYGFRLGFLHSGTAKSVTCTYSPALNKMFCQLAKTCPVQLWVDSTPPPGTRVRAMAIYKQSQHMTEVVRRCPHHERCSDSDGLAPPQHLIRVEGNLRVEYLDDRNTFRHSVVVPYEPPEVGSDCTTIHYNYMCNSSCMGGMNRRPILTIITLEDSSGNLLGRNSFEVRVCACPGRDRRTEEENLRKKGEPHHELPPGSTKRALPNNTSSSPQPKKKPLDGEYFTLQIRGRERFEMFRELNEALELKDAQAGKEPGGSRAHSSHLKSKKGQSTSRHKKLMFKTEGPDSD
Sequence of Signal transducer and activator of transcription 3 (Homo sapiens) (P40763 whole entry, looked up): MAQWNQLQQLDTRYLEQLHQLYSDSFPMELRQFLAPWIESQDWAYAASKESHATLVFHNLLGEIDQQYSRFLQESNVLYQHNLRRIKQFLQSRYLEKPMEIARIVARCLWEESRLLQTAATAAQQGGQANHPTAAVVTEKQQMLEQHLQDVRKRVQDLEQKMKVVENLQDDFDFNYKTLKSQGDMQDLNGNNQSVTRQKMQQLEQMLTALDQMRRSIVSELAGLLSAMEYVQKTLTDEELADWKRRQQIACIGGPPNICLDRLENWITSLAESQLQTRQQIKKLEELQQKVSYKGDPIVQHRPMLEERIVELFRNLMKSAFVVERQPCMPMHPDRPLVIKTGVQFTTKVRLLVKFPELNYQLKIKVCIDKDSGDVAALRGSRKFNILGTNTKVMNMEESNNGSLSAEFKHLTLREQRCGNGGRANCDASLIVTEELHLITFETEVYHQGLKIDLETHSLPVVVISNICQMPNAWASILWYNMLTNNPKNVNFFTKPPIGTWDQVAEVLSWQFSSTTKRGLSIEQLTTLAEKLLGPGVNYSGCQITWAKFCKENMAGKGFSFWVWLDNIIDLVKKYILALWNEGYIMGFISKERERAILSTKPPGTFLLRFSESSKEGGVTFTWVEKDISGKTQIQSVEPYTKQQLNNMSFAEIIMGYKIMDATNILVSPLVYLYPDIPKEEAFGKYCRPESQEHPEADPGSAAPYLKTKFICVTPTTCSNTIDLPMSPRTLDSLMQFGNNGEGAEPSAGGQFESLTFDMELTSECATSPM

Consider `OCCCBr`, for which the outcome in [1], in [2], in [3], in assay [4], in assay [5] and in assay [6] was inactive. Further, the call in [7], in assay [8], in [9], in assay [10], in assay [11] and in [12] was inactive. Moreover, the outcome in assay [13], in assay [14], in assay [15], in [16], in assay [17] and in [18] was inactive.
With `CC(O)CCO` (configuration not stated), the outcome in assay [1], in assay [2], in assay [3], in [4], in assay [5] and in assay [6] was inactive. Also, the call in [7], in assay [8], in assay [19], in assay [9], in [10] and in [11] was inactive. The outcome in assay [12], in [13], in assay [14], in assay [15], in assay [16] and in assay [18] was inactive.
`C=CCc1ccc2c(c1)OCO2`: the call in assay [1], in [2], in assay [3], in [4], in assay [5] and in assay [6] was inactive. Further, the call in assay [7], in assay [8], in [19], in assay [9], in [10] and in assay [11] was inactive. Also, the result in assay [12], in assay [13], in assay [14], in [15], in assay [16] and in [18] was inactive.
For the compound `Cn1cc(-c2ccccc2)c(=O)c(-c2cccc(C(F)(F)F)c2)c1`, the concentration at half-maximal activity (AC50) is 50 µM (active) in assay [2]; 20.9 µM (active) in assay [4]; 9.92 µM (active) in assay [7]; 8.71 µM (active) in [13]; 15 µM (active) in assay [15]. For the same compound, the result in assay [3], in assay [20], in assay [5], in [6], in assay [8] and in assay [19] was inactive. Besides, the compound was classed as inactive in assay [9], in assay [10], in [11], in assay [12], in [14] and in assay [16]. In assay [18], the outcome was inactive.
